Here are results for 22 molecules from PubChem BioAssay (NCATS).

Records with an inconclusive call do not appear. A call without a number means that no potency is given here. Values without a mark were called inactive. Calls of active or inactive are those of the source. Calls follow the shape of the dose curve; as a rule, active = well fitted curve in the direction sought with a large enough effect; inconclusive = small, poorly fitted or top-dose-only effect, or another doubt; inactive = no such curve, though single readings can be large; an effect the other way counts as inactive or inconclusive.

Assay [1] can be described thus: qHTS to identify inhibitors of the type 1 interferon - major histocompatibility complex class I in skeletal muscle: primary screen against the NCATS Mechanism Interrogation Plate v5.0 (MIPE) Libary (AID 1347411). Also: nearly all actives have a fitted effect of over 65% in size. Also: potency is read from the fitted curve at half-maximal effect. Put shortly: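 Immortalized human C25cl48 myoblasts with HiBit knocked into endogenous HLA-B*08:01 were stimulated with 4.0 ng/ml IFN-beta and exposed to compounds (11-point 1:3 titration, top 46 uM final) for 24 hrs at 37 C; HiBiT lytic luminescence measured.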
(In general: qHTS replaces the single test concentration by a dilution series.)

Assay [2] has as its target Calcium and integrin-binding protein 1 (Homo sapiens) (UniProt Q99828). As to the kind of experiment: Primary qHTS for Identification of Calcium Integrin Binding Protein 1 (CIB1) Competitor (AID 1508620). Also: potency is read from the fitted curve at half-maximal effect. Put shortly:
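Fluorescence polarization competition: CIB1-GST (1 uM final) preincubated with compound 15 min at room temperature, then FITC-labeled alphaIIb peptide (100 nM final) added for another 15 min. Polarization read at Ex 480/Em 540.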

Assay [3] is described as follows: qHTS to identify inhibitors of the type 1 interferon - major histocompatibility complex class I in skeletal muscle: primary screen against the NCATS Pharmaceutical Collection (AID 1347407).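 Also: luminescence of HiBiT knocked into endogenous HLA-B as interferon-induced MHC class I level.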 Put shortly:
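Immortalized human myoblasts (C25cl48) with HiBiT knocked into endogenous HLA-B*08:01 were stimulated with 4.0 ng/ml IFN-beta and treated with compounds ([…] top 46 uM) for 24 hrs at 37 C. HiBiT lytic luminescence read.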

The target of assay [4] is Protein phosphatase 1D (Homo sapiens) (UniProt O15297). As to the kind of experiment: RapidFire Mass Spectrometry qHTS Assay for Modulators of WT P53-Induced Phosphatase 1 (WIP1) (AID 1347424).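 Also: amount of dephosphorylated VEPPL-S-QETFS peptide product formed by WIP1; series mostly up to about 63 µM.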 Put shortly:
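WIP1 (10 nM final) was preincubated 1 h at room temperature with compounds in Tris-HCl pH 7.5, 30 mM MgCl2, TCEP, EGTA, BSA; 2 uM VEPPL-pS-QETFS phosphopeptide was added for 5 min, quenched with formic acid, and dephosphorylated product quantified by RapidFire MS.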

Assay [5] is described as follows: Primary qHTS for inhibitors of La Crosse Virus (LACV) - induced cell death in SH-SY5Y cells (AID 1508616).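 Also: top concentration of the series differs between compounds; higher means more rescue of cells from virus-induced death.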 Put shortly:
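Luminescent ATP readout (ATPLite 1step, 5 min room temperature) measured rescue from LACV-induced death after 6 days of infection at 0.01 MOI; normalized to infected DMSO wells and uninfected DMSO wells.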

Assay [6] is described as follows: Vero cells viability qHTS for Zika virus inhibitors (AID 1347167). Put shortly:
(§1)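 Counter-screen for cytotoxicity of hits from NS2B-NS3 protease qHTS. Overnight-attached cells (2.5 x 10^5 cells/mL, DMEM/4% FBS) were dosed in titration, incubated 24 to 48 hours, then assayed by CellTiter Glo.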

A short description of assay [7]: HepG2 cells viability qHTS for Zika virus inhibitors (AID 1347168). Put shortly: as §1
A short description of assay [8]: Tertiary RLuc qRT-PCR qHTS assay for Zika virus inhibitors (AID 1347169). Also: nearly all actives have a fitted effect of over 55% in size. Also: potency is read from the fitted curve at half-maximal effect. Put shortly: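 Vero cells (1,000/well) infected with recombinant ZIKV-RLuc (Cambodian) at MOI 1-2 after compound addition, 48-72 hrs at 37 degrees C. Live-cell Renilla luciferase substrate added; luminescence read after 1-1.5 hrs.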
(In general: In qPCR the cycle at which signal appears reflects the starting amount.)

Assay [9] concerns the target Protein phosphatase 1D (Homo sapiens) (UniProt O15297). Briefly: Rhodamine-PBP qHTS Assay for Modulators of WT P53-Induced Phosphatase 1 (WIP1) (AID 1347425). Put shortly: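 5 nM WIP1 + 10 uM Rh-PBP, 50 mM Tris pH 7.5, 30 mM MgCl2, 1 mM TCEP, 0.1 mM EGTA, BSA; cpds pinned, 1 hr RT; + 10 uM phosphopeptide; fluorescence 1-min reads x 11 min; delta = f1 - f0.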
Assay [10] is described as follows: Counterscreen qHTS for small molecule stabilizers of the endoplasmic reticulum resident proteome: GLuc-NoTag assay (AID 1508627).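 Also: SH-SY5Y cells given compound then 100 nM thapsigargin to empty ER calcium; series mostly up to about 76 µM.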 Put shortly: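 SH-SY5Y cells stably expressing constitutively secreted GLuc (no SERCaMP tag) were pre-incubated 5 h, treated with compound for 19 h, then 100 nM thapsigargin for 4 h at 37C; medium GLuc read by coelenterazine luminescence.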
In general terms: Counterscreens check selectivity or assay interference.

A short description of assay [11]: Confirmatory qHTS for small molecule stabilizers of the endoplasmic reticulum resident proteome: Secreted ER Calcium Modulated Protein (SERCaMP) assay (AID 1508628).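 Also: SH-SY5Y cells given compound 16 h then thapsigargin 100 nM for 4 h; series mostly up to about 76 µM; nearly all actives have a fitted effect of over 40% in size.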 Put shortly:
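We seeded SH-SY5Y-GLuc-SERCaMP cells, added compounds (three concentrations in the primary run, eleven up to 76.6 uM in confirmation), incubated 16 h, depleted ER calcium with thapsigargin, and read luciferase 4 h later.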

A short description of assay [12]: Cell Viability qHTS for small molecule stabilizers of the endoplasmic reticulum resident proteome (AID 1508629).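 Also: human SH-SY5Y neuroblastoma cells carrying the GLuc-SERCaMP reporter; compound exposure about 46 h in total before the viability read.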 The note with it: cell viability counter-screen, 100 nM thapsigargin for final 4 h. From the text:
Assay Provider: Brandon K. Harvey Ph.D.
National Institute on Drug Abuse, National Institutes of Health, Baltimore, MD
Endoplasmic reticulum (ER) dysregulation is associated with human pathologies including neurodegenerative, cardiovascular, muscular, and diabetic conditions. Maintenance of ER calcium is critical for functions of the ER and its depletion can lead to loss of ER resident proteins, in a process termed exodosis. Therapeutic compounds capable of attenuating the redistribution of ER proteins under pathological conditions may slow or stop disease progression. To identify such compounds, we performed a quantitative high-throughput screen (qHTS) using the SERCaMP assay, which monitors secretion of ER resident proteins triggered by calcium depletion.
SERCaMP was initially developed as a reporter of ER calcium homeostasis using a Gaussia luciferase with a modified signal peptide and carboxy-terminus (GLuc-SERCaMP), modifications that confer secretion of the reporter in response to ER calcium depletion (Henderson et al., 2014). […]
9; Detection; Luminescence; ViewLux imaging system […]
7; Cell viability was measured using the CellTiter-Glo Luminescent Cell Viability Assay (Promega). […]
9; Luminescence was measured using a ViewLux CCD imaging system (Perkin Elmer) equipped with clear filters.

Assay [13] has as its target Calcium and integrin-binding protein 1 (Homo sapiens) (UniProt Q99828). As to the kind of experiment: Confirmatory qHTS for Identification of Calcium Integrin Binding Protein 1 (CIB1) Competitor (AID 1508617). Also: potency is read from the fitted curve at half-maximal effect; nearly all actives have a fitted effect of over 65% in size. To be noted: CIB1 binding competition assay, biochemical qHTS. Put shortly:
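Confirmatory qHTS measures displacement of a FITC-alphaIIb peptide (100 nM) from CIB1-GST (1 uM) by fluorescence polarization. Calcium-containing HEPES buffer, pH 7.4; two 15 min room-temperature incubations.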

Calcium and integrin-binding protein 1 (Homo sapiens), sequence (Q99828 whole entry, looked up): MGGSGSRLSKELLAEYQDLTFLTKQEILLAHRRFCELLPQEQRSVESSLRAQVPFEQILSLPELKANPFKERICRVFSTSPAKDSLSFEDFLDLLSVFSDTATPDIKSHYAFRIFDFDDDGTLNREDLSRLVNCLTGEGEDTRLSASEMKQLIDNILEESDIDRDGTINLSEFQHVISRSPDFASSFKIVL
Protein phosphatase 1D (Homo sapiens), sequence (O15297 whole entry, looked up): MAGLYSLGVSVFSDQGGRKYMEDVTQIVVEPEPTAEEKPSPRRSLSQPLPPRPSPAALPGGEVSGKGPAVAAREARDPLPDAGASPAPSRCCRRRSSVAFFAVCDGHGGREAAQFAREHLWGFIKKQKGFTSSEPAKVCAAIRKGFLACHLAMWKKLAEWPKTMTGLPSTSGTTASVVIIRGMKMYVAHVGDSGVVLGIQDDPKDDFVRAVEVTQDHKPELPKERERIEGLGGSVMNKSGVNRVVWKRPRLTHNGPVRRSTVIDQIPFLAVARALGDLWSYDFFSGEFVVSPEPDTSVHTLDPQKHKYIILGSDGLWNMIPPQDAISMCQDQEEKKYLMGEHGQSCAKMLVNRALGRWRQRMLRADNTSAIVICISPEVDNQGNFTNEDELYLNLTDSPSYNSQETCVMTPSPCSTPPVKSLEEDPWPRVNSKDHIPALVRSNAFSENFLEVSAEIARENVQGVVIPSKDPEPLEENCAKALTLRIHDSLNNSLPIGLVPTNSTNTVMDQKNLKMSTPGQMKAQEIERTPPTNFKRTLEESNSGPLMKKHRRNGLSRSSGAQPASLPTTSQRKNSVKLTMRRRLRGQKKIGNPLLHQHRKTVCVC

For `C=C1[C@H](CO)[C@@H](O)C[C@@H]1n1cnc2c(=O)[nH]c(N)nc21`, the Potency entry in assay [1] and in assay [2] was “inactive” each time.
Turning to `CCN(CC)CCOCCOC(=O)C(CC)(CC)c1ccccc1`, the Potency entry in assay [2] was “inactive”.
Regarding `C=CC[N+]1([C@H]2C[C@H]3[C@@H]4CC[C@H]5C[C@H](O)[C@@H](N6CCOCC6)C[C@]5(C)[C@H]4CC[C@]3(C)[C@H]2OC(C)=O)CCCC1`, the Potency result in [1] was “inactive”.
Take `COc1ccc2nc(NC(=O)Nc3ccccc3)sc2c1`: the outcome in assay [3], in [4] and in assay [5] was inactive. Moreover, the Potency entry in assay [2] is “inactive”.
For `CO[C@H]1C[C@H](O[C@@H]2/C(C)=C/C[C@@H]3C[C@@H](C[C@]4(CC[C@H](C)[C@@H](C5CCCCC5)O4)O3)OC(=O)[C@@H]3C=C(C)/C(=N/O)[C@H]4OC/C(=C\C=C\[C@@H]2C)[C@]43O)O[C@@H](C)[C@@H]1O`, the result in [6] and in [7] was inactive. Moreover, in [8], the Potency entry is “inactive”.
For the molecule `C[C@H]1O[C@@H](O[C@H]2[C@@H](O)C[C@H](O[C@H]3[C@@H](O)C[C@H](O[C@H]4CC[C@@]5(C)[C@H](CC[C@@H]6[C@@H]5C[C@@H](O)[C@]5(C)[C@@H](C7=CC(=O)OC7)CC[C@]65O)C4)O[C@@H]3C)O[C@@H]2C)C[C@H](O)[C@@H]1O`, the molecule was called inactive in assay [6]. Moreover, the Potency in assay [8] was 0.38 µM (active); in assay [1], 0.037 µM (active). Further, in assay [2], the Potency entry is “inactive”.
Consider `C=C1CC[C@H](O)CC1=C/C=C1\CCC[C@]2(C)[C@@H]([C@H](C)/C=C/[C@H](C)C(C)C)CC[C@@H]12`, for which the Potency entry in [2] is “inactive”.
As to `CC[C@H](CC[C@@H](C)[C@H]1CC[C@H]2[C@@H]3CC=C4C[C@@H](O)CC[C@]4(C)[C@H]3CC[C@]12C)C(C)C`, the Potency entry in assay [1] is “inactive”.
On the same count and under the same terms, in the case of `CC(C)Cc1ccc([C@@H](C)C(=O)NS(C)(=O)=O)cc1` it was “inactive”.
As to `C/C(=C\C(=O)OCCCCCCCCC(=O)O)C[C@@H]1OC[C@H](C[C@@H]2O[C@H]2[C@@H](C)[C@H](C)O)[C@@H](O)[C@H]1O`, the Potency result in assay [2] is “inactive”.
In the case of `CC(=O)Oc1cccc2c1C(=O)c1c(OC(C)=O)cc(C(=O)O)cc1C2=O`, the result in [3], in [4], in assay [9] and in assay [5] was inactive.
Consider `CO[C@H]1C[C@@H]2CC[C@@H](C)[C@@](O)(O2)C(=O)C(=O)N2CCCC[C@H]2C(=O)O[C@H]([C@H](C)C[C@@H]2CC[C@@H](OC(=O)C(C)(CO)CO)[C@H](OC)C2)CC(=O)[C@H](C)/C=C(\C)[C@@H](O)[C@@H](OC)C(=O)[C@H](C)C[C@H](C)/C=C/C=C/C=C/1C`, for which the Potency entry in assay [2] was “inactive”.
The same measure, in the same setting: the entry for `COc1ccc(C[C@H](C)NC[C@@H](O)c2ccc(O)c(NC=O)c2)cc1` is “inactive”.
Still for that read-out and setting: the entry for `CC(=O)Nc1ccc(NC(=S)NC(=O)c2ccc(C(C)(C)C)cc2)cc1` is “inactive”.
In the case of `CCC[C@@H]1C[C@@H](C(=O)N[C@@H]([C@H]2O[C@H](SC)[C@H](O)[C@@H](O)[C@H]2O)[C@H](C)Cl)N(C)C1`, in [1], the Potency entry was “inactive”.
Take `C[C@@](Cc1ccc(O)c(O)c1)(NN)C(=O)O`: the molecule was called inactive in [10]. Also, in assay [11], the Potency entry is “inactive”. The max response in assay [12] was -4.61%.
Regarding `O=C1c2ccccc2C(=O)c2c1ccc(O)c2O`, the outcome in assay [3], in [4], in assay [9] and in assay [5] was inactive. Also, the values for the Potency in assay [13] and in assay [2] were 17.8 µM (active) and 35.5 µM (active), respectively.
On to `COc1ccc([C@@H]2CC(=O)c3c(O)cc(O[C@@H]4O[C@H](CO[C@@H]5O[C@@H](C)[C@H](O)[C@@H](O)[C@H]5O)[C@@H](O)[C@H](O)[C@H]4O)cc3O2)cc1O`, for which, in assay [1], the Potency result was “inactive”.
On the same count and under the same terms, in the case of `CNC(=O)[C@H](Cc1c[nH]c2ccccc12)NC(=O)[C@@H](CC(=O)NO)CC(C)C` it was “inactive”.
Consider `CN(C)CCCSc1ccccc1NC(=O)/C=C/c1ccccc1`, for which the call in assay [3], in assay [4], in assay [9] and in assay [5] was inactive. In addition, the Potency result in [2] was “inactive”.
Consider `CCCCC[C@H](O)/C=C/[C@H]1[C@H](O)CC(=O)[C@@H]1CCCCCCC(=O)O`, for which the Potency entry in assay [1] is “inactive”.
Regarding `CC1CC(OC(=O)C(O)c2ccccc2)CC(C)(C)C1` (stereo not given), the Potency result in [2] is “inactive”.
